Results filed as inconclusive are left out. A call without a number means that no potency is given here. Activity calls are given as the source filed them. The call rests on the fitted dose curve; in most records, active means well fitted curve in the direction sought with a large enough effect; inconclusive means small, poorly fitted or top-dose-only effect, or another doubt; inactive means no such curve, though single readings can be large; an effect the other way counts as inactive or inconclusive.
Experiments:
[1] = Primary qHTS for small molecule stabilizers of the endoplasmic reticulum resident proteome: Secreted ER Calcium Modulated Protein (SERCaMP) assay (AID 1508630)
In short: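 The SH-SY5Y reporter protocol was run at 3 concentrations up to 38.3 uM (primary) or 11 concentrations (follow-up): 16 h compound, 100 nM thapsigargin for 4 h, then extracellular luciferase luminescence.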

[2] = molecular target: Calcium and integrin-binding protein 1 (Homo sapiens) (UniProt Q99828); test: Primary qHTS for Identification of Calcium Integrin Binding Protein 1 (CIB1) Competitor (AID 1508620);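 further: GST tagged CIB1 binding a fluorescein labelled alphaIIb integrin peptide tracer; top concentration of the series differs between compounds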
In short: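 Fluorescence polarization competition: CIB1-GST (1 uM final) preincubated with compound 15 min at room temperature, then FITC-labeled alphaIIb peptide (100 nM final) added for another 15 min. Polarization read at Ex 480/Em 540.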

Sequence of Calcium and integrin-binding protein 1 (Homo sapiens) (Q99828 whole entry, looked up): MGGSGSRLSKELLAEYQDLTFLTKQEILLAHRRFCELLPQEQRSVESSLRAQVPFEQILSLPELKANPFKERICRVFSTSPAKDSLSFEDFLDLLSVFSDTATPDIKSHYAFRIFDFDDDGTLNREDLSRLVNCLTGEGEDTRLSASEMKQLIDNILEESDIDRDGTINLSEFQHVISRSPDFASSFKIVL

| Structure (SMILES) | Potency [1] | Potency [2] |
| --- | --- | --- |
| COc1cccc2c1C(=O)c1c(O)c3c(c(O)c1C2=O)C[C@@](O)(C(C)=O)C[C@@H]3O[C@H]1C[C@H](N)[C@H](O)[C@H](C)O1 | inactive | – |
| N[C@H](Cc1c[nH]c2ccccc12)C(=O)O | inactive | inactive |
| C[n+]1c2cc(N)ccc2cc2ccc(N)cc21 (tested in a mixture with another compound) | inactive | – |
| COc1cccc(OC)c1C(=O)N[C@@H]1C(=O)N2[C@@H]1SC(C)(C)[C@@H]2C(=O)O | inactive | inactive |
| CN(C)/N=N/c1nc[nH]c1C(N)=O | inactive | inactive |
| C=C(CC)C(=O)c1ccc(OCC(=O)O)c(Cl)c1Cl | inactive | – |
| O=c1c(-c2ccccc2)c1-c1ccccc1 | inactive | inactive |
| CN(C/C=C/c1ccccc1)Cc1cccc2ccccc12 | inactive | inactive |
| Oc1ccc(Cl)c2cccnc12 | inactive | – |
| Cc1c(C(C)C)c(=O)n(-c2ccccc2)n1C | inactive | – |
| Cc1c(C)n(CCN(C)C)c2ccc(C(=O)OCCN(C)C)cc12 | inactive | inactive |
| N[C@@H](CCC(=O)N[C@@H](CS)C(=O)NCC(=O)O)C(=O)O | inactive | inactive |
| CC(=O)N(O)CCCCCNC(=O)CCC(=O)N(O)CCCCCNC(=O)CCC(=O)N(O)CCCCCN | inactive | inactive |
| CN1C(CCl)Nc2cc(Cl)c(S(N)(=O)=O)cc2S1(=O)=O (stereo not drawn) | inactive | inactive |

— PubChem BioAssay (NCATS)
